Results reported in PubChem BioAssay AID1159580 (chemical genetic matrix, 2015).
Where “and” joins values, the source holds several entries; their conditions need not be identical. Identical values can stand only once. Hit rate of the full screen: of about 5,500 compounds, about 2,000 (36%) were called active. Roughly 18% stayed inconclusive and do not appear here. Rule as the data show it: active = normalized growth mostly below about 0.91 (no sharp cut-off); inconclusive = no clear call, values can overlap the other calls; inactive = mostly above about 0.92. Some of the results follow.

Assay: chemical genetic growth profiling, strain panel (AID 1159580);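 also: tested at 20 µM; growth read once vehicle control cultures reached saturation at 30 °C; 1 = growth at the plate median or of vehicle wells; lower values mean less growth of the strain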
Conditions: S. cerevisiae deletion strains, growth OD

Measured: normalized growth

CC(=O)N[C@@H](Cc1c[nH]c2ccccc12)C(N)=O
inactive: locus YAL013W, strain DEP1, stronger effect = lower value 1.09 | locus YAL021C, strain ccr4, stronger effect = lower value 1 | locus YAL026C, strain drs2, stronger effect = lower value 1 | locus YAL030W, strain snc1, stronger effect = lower value 1.02 | locus YBL061C, strain skt5, stronger effect = lower value 1.02 | locus YBR009C, strain hhf1, stronger effect = lower value 1.01 | locus YBR021W, strain FUR4, stronger effect = lower value 1.02 | locus YBR023C, strain chs3, stronger effect = lower value 1.02 | locus YBR171W, strain sec66, stronger effect = lower value 1.01 | locus YBR229C, strain ROT2, stronger effect = lower value 0.965 | locus YBR231C, strain swc5, stronger effect = lower value 1.02 | locus YBR279W, strain paf1, stronger effect = lower value 1.01 | locus YCL011C, strain gbp2, stronger effect = lower value 1.02 | locus YCL016C, strain dcc1, stronger effect = lower value 1.01 | locus YCL029C, strain bik1, stronger effect = lower value 0.999 | locus YCL061C, strain MRC1, stronger effect = lower value 1.02 | locus YCL069W, strain vba3, stronger effect = lower value 1.02 | locus YCR088W, strain abp1, stronger effect = lower value 1.03 | locus YDL005C, strain med2, stronger effect = lower value 1.04 | locus YDL035C, strain GPR1, stronger effect = lower value 0.985 | locus YDL040C, strain nat1, stronger effect = lower value 1.02 | locus YDL074C, strain BRE1, stronger effect = lower value 0.948 | locus YDL101C, strain DUN1, stronger effect = lower value 0.977 | locus YDL134C, strain PPH21, stronger effect = lower value 0.985 | locus YDL185W, strain tfp1, stronger effect = lower value 0.972 | locus YDL192W, strain arf1, stronger effect = lower value 0.99 | locus YDR001C, strain nth1, stronger effect = lower value 1.01 | locus YDR069C, strain doa4, stronger effect = lower value 1.03 | locus YDR101C, strain arx1, stronger effect = lower value 0.997 | locus YDR137W, strain rgp1, stronger effect = lower value 1.01 | locus YDR150W, strain NUM1, stronger effect = lower value 0.972 | locus YDR159W, strain sac3, stronger effect = lower value 1.03 | locus YDR162C, strain NBP2, stronger effect = lower value 0.945 | locus YDR195W, strain ref2 1.05 | locus YDR297W, strain sur2, stronger effect = lower value 1.03 | locus YDR318W, strain mcm21, stronger effect = lower value 1 | locus YDR334W, strain swr1, stronger effect = lower value 1.01 | locus YDR335W, strain msn5, stronger effect = lower value 1 | locus YDR388W, stronger effect = lower value 1 | locus YDR392W, strain spt3, stronger effect = lower value 0.953 | locus YDR502C, strain sam2, stronger effect = lower value 0.996 | locus YEL003W, strain gim4, stronger effect = lower value 1.01 | locus YEL037C, strain rad23, stronger effect = lower value 1.02 | locus YEL061C, strain CIN8 (second series), stronger effect = lower value 1.02 | locus YEL061C, strain CIN8, stronger effect = lower value 0.99 | locus YER015W, strain faa2, stronger effect = lower value 1.02 | locus YER016W, strain bim1, stronger effect = lower value 1.01 | locus YER110C, stronger effect = lower value 1 | locus YER111C, strain swi4, stronger effect = lower value 1.01 | locus YER155C, strain BEM2 (second series), stronger effect = lower value 1.06 | locus YER155C, strain BEM2, stronger effect = lower value 1.01 | locus YER167W, strain BCK2, stronger effect = lower value 1.01 | locus YFR010W, strain ubp6, stronger effect = lower value 1.02 | locus YGL078C, strain dbp3, stronger effect = lower value 0.994 | locus YGL086W, strain mad1, stronger effect = lower value 1 | locus YGL167C, strain pmr1, stronger effect = lower value 1.01 | locus YGL173C, strain kem1, stronger effect = lower value 1.02 | locus YGL227W, strain vid30, stronger effect = lower value 1.03 | locus YGL240W, strain doc1, stronger effect = lower value 1.05 | locus YGL248W, strain PDE1, stronger effect = lower value 0.986 | locus YGL253W, strain hxk2, stronger effect = lower value 1.01 | locus YGR078C, strain PAC10, stronger effect = lower value 0.97 | locus YGR135W, strain pre9, stronger effect = lower value 0.983 | locus YGR229C, strain SMI1, stronger effect = lower value 0.973 | locus YGR252W, strain gcn5, stronger effect = lower value 1.02 | locus YHR013C, strain ard1, stronger effect = lower value 1.03 | locus YHR027C, strain rpn1, stronger effect = lower value 1.01 | locus YHR030C, strain SLT2, stronger effect = lower value 1 | locus YHR079C, strain IRE1 (second series), stronger effect = lower value 1.01 | locus YHR079C, strain IRE1, stronger effect = lower value 0.99 | locus YHR094C, strain hxt1, stronger effect = lower value 0.995 | locus YHR129C, strain ARP1, stronger effect = lower value 0.994 | locus YHR142W, strain chs7, stronger effect = lower value 1 | locus YHR200W, strain rpn10, stronger effect = lower value 1.01 | locus YIL066C, strain RNR3, stronger effect = lower value 0.973 | locus YIL073C, strain SPO22, stronger effect = lower value 1.06 | locus YIL125W, strain kgd1, stronger effect = lower value 0.989 | locus YIR030C, strain dcg1, stronger effect = lower value 1 | locus YJL092W, strain hpr5, stronger effect = lower value 1.02 | locus YJL095W, strain BCK1 (second series), stronger effect = lower value 1.02 | locus YJL095W, strain BCK1, stronger effect = lower value 0.994 and 1.02 | locus YJL115W, strain asf1, stronger effect = lower value 1.04 | locus YJL129C, strain trk1, stronger effect = lower value 1.08 | locus YJL134W, strain LCB3, stronger effect = lower value 0.997 | locus YJL154C, strain vps35, stronger effect = lower value 1.02 | locus YJL164C, strain tpk1, stronger effect = lower value 1.02 | locus YJL166W, strain qcr8, stronger effect = lower value 1.04 | locus YJL168C, strain set2, stronger effect = lower value 0.994 | locus YJL187C, strain SWE1 (second series), stronger effect = lower value 0.972 | locus YJR043C, strain POL32, stronger effect = lower value 1.05 | locus YJR066W, strain TOR1, stronger effect = lower value 0.923
